Test results from article PMC7862700, “An all-to-all approach to the identification of sequence-specific readers for epigenetic DNA modifications on cytosine”.

Legend:
Assay in all cases: DAPPL (digital affinity profiling via proximity ligation, sequencing); 10 mM Tris-HCl pH 7.5, 50 mM NaCl, 1 mM DTT, 4% glycerol, room temperature, 30 min; GST-TFs on glutathione beads, 16-mer random dsDNA library, 0.1% formaldehyde crosslink after washing; high values mean tight binding
Conditions in all cases: protein: recombinant; tags: N-terminal GST; dsDNA, one strand shown
FLI1 = biological target: T1, FLI1 (Homo sapiens, UniProt Q01543 1-452)
T1 sequence: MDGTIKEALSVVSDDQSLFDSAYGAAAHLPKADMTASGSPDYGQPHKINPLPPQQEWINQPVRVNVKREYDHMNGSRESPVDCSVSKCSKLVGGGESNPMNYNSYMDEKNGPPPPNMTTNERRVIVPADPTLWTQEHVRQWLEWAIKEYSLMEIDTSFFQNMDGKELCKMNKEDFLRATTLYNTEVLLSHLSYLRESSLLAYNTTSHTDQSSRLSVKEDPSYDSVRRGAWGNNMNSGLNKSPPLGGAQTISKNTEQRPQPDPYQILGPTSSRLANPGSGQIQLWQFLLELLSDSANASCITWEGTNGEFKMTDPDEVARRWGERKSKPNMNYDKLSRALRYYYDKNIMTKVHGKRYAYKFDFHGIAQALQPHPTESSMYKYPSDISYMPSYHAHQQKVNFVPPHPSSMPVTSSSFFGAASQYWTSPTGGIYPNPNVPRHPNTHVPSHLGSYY
Method in brief: (§1)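 After expression in yeast as GST fusions, human transcription factors were bound to glutathione beads, DNA-barcoded and mixed with a tag-only sample. The pools were incubated with 200 nmole of a 16-mer random double-stranded DNA library in Tris/NaCl/DTT/glycerol buffer (30 min, room temperature), washed and crosslinked with 0.1% formaldehyde. Proximity ligation with BsaI/T4 ligase ran for 1 h at 37 °C, before PCR amplification and sequencing on an Illumina NextSeq500. Binding signal is a hexamer's read frequency for a factor divided by its frequency for the tag-only sample.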

ELK1 = biological target: T2, ELK1 (Homo sapiens, UniProt P19419 1-428)
T2 sequence: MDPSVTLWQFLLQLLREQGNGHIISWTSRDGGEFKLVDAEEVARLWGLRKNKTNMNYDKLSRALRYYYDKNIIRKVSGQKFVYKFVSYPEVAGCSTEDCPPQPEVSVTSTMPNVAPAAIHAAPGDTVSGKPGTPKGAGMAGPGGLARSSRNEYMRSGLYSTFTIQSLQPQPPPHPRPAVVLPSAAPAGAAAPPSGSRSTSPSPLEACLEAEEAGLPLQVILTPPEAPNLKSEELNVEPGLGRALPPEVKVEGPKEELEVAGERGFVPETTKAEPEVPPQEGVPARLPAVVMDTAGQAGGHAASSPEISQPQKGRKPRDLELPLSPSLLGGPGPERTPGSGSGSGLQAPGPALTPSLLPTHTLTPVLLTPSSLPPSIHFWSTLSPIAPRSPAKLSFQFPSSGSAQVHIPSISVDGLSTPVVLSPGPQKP
Method in brief: as §1

GABPA = biological target: T3, GABPA (Homo sapiens, UniProt Q06546 1-454)
T3 sequence: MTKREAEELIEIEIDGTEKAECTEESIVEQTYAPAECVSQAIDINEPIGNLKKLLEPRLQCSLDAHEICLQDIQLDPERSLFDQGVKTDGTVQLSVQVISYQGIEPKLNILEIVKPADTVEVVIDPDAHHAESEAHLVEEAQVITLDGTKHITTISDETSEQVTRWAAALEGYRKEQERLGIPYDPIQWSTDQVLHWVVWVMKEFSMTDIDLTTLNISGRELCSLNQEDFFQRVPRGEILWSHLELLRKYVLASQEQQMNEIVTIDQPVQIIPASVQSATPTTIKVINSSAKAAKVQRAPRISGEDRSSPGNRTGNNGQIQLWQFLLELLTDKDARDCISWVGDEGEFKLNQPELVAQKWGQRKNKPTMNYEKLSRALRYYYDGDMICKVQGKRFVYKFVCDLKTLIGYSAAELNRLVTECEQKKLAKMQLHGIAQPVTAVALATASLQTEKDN
Method in brief: as §1

ERG = biological target: T4, ERG (Homo sapiens, UniProt P11308 1-479)
T4 sequence: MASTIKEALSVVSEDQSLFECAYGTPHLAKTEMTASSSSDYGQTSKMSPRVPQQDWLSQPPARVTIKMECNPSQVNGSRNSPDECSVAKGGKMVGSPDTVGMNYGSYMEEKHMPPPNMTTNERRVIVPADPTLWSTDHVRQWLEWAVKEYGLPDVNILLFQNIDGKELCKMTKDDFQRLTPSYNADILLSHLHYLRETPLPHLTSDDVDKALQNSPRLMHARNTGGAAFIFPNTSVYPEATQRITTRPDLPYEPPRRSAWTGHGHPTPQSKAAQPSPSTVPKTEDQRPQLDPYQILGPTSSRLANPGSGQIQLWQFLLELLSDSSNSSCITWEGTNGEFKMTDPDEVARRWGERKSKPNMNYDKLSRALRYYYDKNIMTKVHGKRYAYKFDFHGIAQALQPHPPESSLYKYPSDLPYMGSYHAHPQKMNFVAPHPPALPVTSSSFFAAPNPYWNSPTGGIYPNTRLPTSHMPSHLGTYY
Method in brief: as §1

ELF1 = ELF1 (Homo sapiens, UniProt P32519 1-619)
Method in brief: as §1

EHF = biological target: T5, EHF (Homo sapiens, UniProt Q9NZC4 1-300)
T5 sequence: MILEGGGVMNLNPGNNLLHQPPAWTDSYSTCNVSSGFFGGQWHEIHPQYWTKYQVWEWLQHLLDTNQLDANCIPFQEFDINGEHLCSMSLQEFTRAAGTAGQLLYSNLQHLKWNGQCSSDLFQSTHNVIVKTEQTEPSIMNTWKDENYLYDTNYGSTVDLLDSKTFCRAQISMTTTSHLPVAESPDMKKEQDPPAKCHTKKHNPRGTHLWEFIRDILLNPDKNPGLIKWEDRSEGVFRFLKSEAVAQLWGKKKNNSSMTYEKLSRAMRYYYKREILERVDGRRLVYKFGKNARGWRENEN
Method in brief: as §1

SPI1 = SPI1 (Homo sapiens, UniProt P17947 1-270)
Method in brief: as §1

SPIB = SPIB (Homo sapiens, UniProt Q01892 1-262)
Method in brief: as §1

ELK3 = biological target: T6, ELK3 (Homo sapiens, UniProt P41970 1-407)
T6 sequence: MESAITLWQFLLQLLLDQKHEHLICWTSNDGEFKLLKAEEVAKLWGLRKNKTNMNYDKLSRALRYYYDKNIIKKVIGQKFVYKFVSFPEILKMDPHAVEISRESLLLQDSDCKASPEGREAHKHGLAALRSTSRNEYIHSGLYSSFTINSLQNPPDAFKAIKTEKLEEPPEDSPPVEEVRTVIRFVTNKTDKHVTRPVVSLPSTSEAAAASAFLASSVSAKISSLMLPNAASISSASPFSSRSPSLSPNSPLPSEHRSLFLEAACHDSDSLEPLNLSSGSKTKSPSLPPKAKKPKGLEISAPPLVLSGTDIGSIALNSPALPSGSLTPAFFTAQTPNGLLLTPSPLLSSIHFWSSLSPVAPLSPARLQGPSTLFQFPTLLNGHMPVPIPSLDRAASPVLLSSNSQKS
Method in brief: as §1

Chain of SPIB (Q01892 whole entry): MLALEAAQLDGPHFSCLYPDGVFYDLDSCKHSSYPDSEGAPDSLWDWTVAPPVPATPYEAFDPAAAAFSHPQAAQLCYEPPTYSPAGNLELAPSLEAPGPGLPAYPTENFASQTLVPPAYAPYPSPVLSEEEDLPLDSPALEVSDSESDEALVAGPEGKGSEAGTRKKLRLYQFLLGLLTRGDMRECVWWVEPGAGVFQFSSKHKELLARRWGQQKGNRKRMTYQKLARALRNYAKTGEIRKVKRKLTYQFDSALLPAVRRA
Chain of ELF1 (P32519 whole entry): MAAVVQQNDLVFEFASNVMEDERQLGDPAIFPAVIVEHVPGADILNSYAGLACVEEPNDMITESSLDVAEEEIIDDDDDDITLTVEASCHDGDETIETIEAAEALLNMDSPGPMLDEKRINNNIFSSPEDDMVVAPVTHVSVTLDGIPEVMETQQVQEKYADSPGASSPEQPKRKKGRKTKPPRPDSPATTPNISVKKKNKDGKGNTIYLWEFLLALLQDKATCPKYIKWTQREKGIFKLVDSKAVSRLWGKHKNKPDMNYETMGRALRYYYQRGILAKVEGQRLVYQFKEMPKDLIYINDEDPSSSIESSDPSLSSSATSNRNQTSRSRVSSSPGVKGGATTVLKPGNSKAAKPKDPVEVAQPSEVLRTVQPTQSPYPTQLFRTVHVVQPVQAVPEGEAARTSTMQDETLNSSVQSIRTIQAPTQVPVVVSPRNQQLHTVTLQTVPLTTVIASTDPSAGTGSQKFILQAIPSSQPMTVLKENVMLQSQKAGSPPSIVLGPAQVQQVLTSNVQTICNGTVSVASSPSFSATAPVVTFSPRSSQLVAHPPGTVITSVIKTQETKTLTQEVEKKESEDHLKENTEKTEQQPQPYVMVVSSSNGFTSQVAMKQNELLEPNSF

ATGGTC
binding signal (FLI1): 1.66 fold enrichment (6-mer frequency, TF over GST control) | binding signal (ELK1): 1.45 fold enrichment (6-mer frequency, TF over GST control) | binding signal (GABPA): 1.65 fold enrichment (6-mer frequency, TF over GST control) | binding signal (ERG): 1.69 fold enrichment (6-mer frequency, TF over GST control) | binding signal (ELF1): 1.55 fold enrichment (6-mer frequency, TF over GST control) | binding signal (EHF): 1.47 fold enrichment (6-mer frequency, TF over GST control) | binding signal (SPI1): 1.64 fold enrichment (6-mer frequency, TF over GST control) | binding signal (SPIB): 1.66 fold enrichment (6-mer frequency, TF over GST control) | binding signal (ELK3): 1.52 fold enrichment (6-mer frequency, TF over GST control)
